# Methyltransferases = Primary Screen for Target Class Profiling of Small Molecule Inhibitors of Methyltransferases; purified enzyme, MTase-Glo SAH luminescence; active compounds read low; calls only at 40 µM; hit rate 3.9% among 25,000; AID 1745853, 2022; call rule not given here
#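 Each enzyme was assayed with SAM and its substrate. SAH formation detected by MTase-Glo luminescence; single-point 40 uM screen[…].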
# MTase-Glo ctr = detection enzyme interference, methyltransferase counter-screen; shares compounds with Methyltransferases; MTase-Glo coupled enzymes, SAH conversion luminescence, no MTase; Potency, µM (top dose mostly 57.3 µM), inactives show top-dose activity change, negative = inhibition, most hits filed as inhibitors; hit rate 6% among 180; active means well fitted inhibition curve with a large enough effect; further: potency means the concentration at half of the fitted maximal effect
# The depositor's hits bear a star; i = inactive; + = active, no number; [ ] = remark or other dose. The full list was thinned out, with hits kept by preference. On the % scale 0 is the no-effect control and ±100 the full control effect.
SMILES,Methyltransferases,others
CCOc1ccc(CCNc2nc3c(S(=O)(=O)c4ccccc4)nnn3c3ccccc23)cc1OCC,i,
C=C1[C@H]2[C@H](O[C@@H]3O[C@H](COC(=O)/C=C/c4cc(OC)c(O)c(OC)c4)[C@@H](O)[C@H](O)[C@H]3O)OC=C(C(=O)O)[C@H]2C[C@@H]1O,+,
CC(NC(=O)CCn1ccc2cc(S(=O)(=O)N3CCCCC3)ccc21)c1ccccc1 (stereo unspecified),i,
Cn1cccc1C(=O)N1CC[C@H](CO)[C@H](NC(=O)C2CC2)C1,i,
COC(=O)C1=COC(OC2OC(CO)C(O)C(O)C2O)C2C(COC(=O)/C=C/c3ccc(O)c(O)c3)C(O)C(O)C12 (stereo unspecified),i,
CC1(C(=O)NC2CCCCCCC2)Cn2c(cc3sccc32)C(=O)N1Cc1cccc(Cl)c1 (stereo unspecified),i,
CCOc1ccc(N2C(=O)c3cc4sc(CC)cc4n3CC2(C)C(=O)NC2CCCCCC2)cc1 (stereo unspecified),i,
Cc1cc(C)c(S(=O)(=O)NCCn2c(-c3ccccc3)nc3ccccc32)cc1C,i,
COC(=O)C1=CO[C@@H](O[C@@H]2O[C@H](CO[C@@H]3O[C@H](COC(=O)/C=C/c4ccc(O)cc4)[C@@H](O)[C@H](O)[C@H]3O)[C@@H](O)[C@H](O)[C@H]2O)[C@@H]2C(CO)=CC[C@H]12,i,
CC(C)(C)c1cc2n(n1)CC(C)(C(=O)NC1CCCCCC1)N(Cc1cccc(F)c1)C2=O (stereo unspecified),i,
O=C(C1CC2(CCNCC2)CN1)N1CCC(c2nc3ccccc3[nH]2)CC1 (stereo unspecified),i,
Cc1noc(C)c1[S+](=O)([O-])N1CCn2c(nn(-c3ccc(C(F)(F)F)cc3)c2=O)C1,+,MTase-Glo ctr=-2.5%
O=C(NCCCN1CCc2ccccc2C1)C1CCc2ncc(-c3ccc(F)cc3)n2C1 (stereo unspecified),+,MTase-Glo ctr=-1.6%
COc1ccc(-c2cc3n(n2)CC(C)(C(=O)NCc2ccccc2)N(Cc2ccccc2Cl)C3=O)cc1 (stereo unspecified),i,
CC1(C)[C@H]2CC[C@@H](CNC(=O)c3ccc4ccccc4n3)[C@@H]1C2,i,
CCCn1c(=O)c2ccc(C(=O)NCC(C)C)cc2n2c(=O)n(CC(=O)c3cccc(Cl)c3)nc12,i,
O=C(c1ccc[nH]1)N1CCC(n2cc(-c3nc(C4CC4)no3)nn2)C1 (stereo unspecified),i,
CCCn1c(=O)c2cc(F)ccc2n2c(SCC(=O)Nc3cc(OC)cc(OC)c3)nnc12,i,
COc1cccc(Cn2nc3n(C(C)C)c(=O)c4ccc(C(=O)NC5CCCC5)cc4n3c2=O)c1,i,
C[C@]1(O)CC[C@@H]2C(C(=O)O)=CO[C@@H](O[C@@H]3O[C@H](COC(=O)c4ccc(O)cc4)[C@@H](O)[C@H](O)[C@H]3O)[C@@H]21,i,
COC(=O)C1=CO[C@@H](O[C@@H]2O[C@H](CO[C@@H]3O[C@H](COC(=O)/C=C/c4cc(OC)c(O)c(OC)c4)[C@@H](O)[C@H](O)[C@H]3O)[C@@H](O)[C@H](O)[C@H]2O)[C@@H]2C(CO)=CC[C@H]12,+,
Cc1cnc(CCNC(=O)Nc2ccc3c(c2)OCCO3)n1C1CCC1,+,MTase-Glo ctr=-3.8%
O=C(Cn1nc2n(Cc3ccccc3)c(=O)c3ccccc3n2c1=O)Nc1ccccc1F,i,
CC(C)CNC(=O)c1ccc2c(=O)n(CC(C)C)c3nn(CC(=O)Nc4ccccc4)c(=O)n3c2c1,i,
Cn1cc(-c2ccc3c(n2)CN(Cc2ccc(F)cc2)C(=O)CO3)cn1,i,
SMILES,Methyltransferases,others
CC(=O)Nc1ccc(CN2CCC3(C2)C(=O)N(C)c2ccccc23)cc1 (stereo unspecified),i,
CC(C)c1nccn1CCCNC(=O)c1ccc(-c2cccc(F)c2)nc1,+,MTase-Glo ctr=2.2%
CN1CCN(C(CN)C2CCCCC2)CC1 (stereo unspecified),i,
CCC(C(=O)NCc1ccccc1F)n1ccc2cc(S(=O)(=O)N3CCCCC3)ccc21 (stereo unspecified),i,
Cc1nc(CCNc2cc(C3CC(O)C3)nc(N)n2)nc2c1CCC2 (stereo unspecified),i,
Cc1cccc(Cn2nc3n(C)c(=O)c4ccc(C(=O)NC5CCCC5)cc4n3c2=O)c1,i,
CC(C)CCn1c(=O)c2ccccc2n2c(CCC(=O)NCc3ccccc3)nnc12,i,
COc1ccc(CCN2C(=O)c3ccccc3CC2(C)C(=O)NC2CCCCC2)cc1OC (stereo unspecified),i,
CC(C)NC(=O)c1ccc2c(=O)n(C3CC3)c3nn(CC(=O)Nc4cc(F)ccc4F)c(=O)n3c2c1,i,
CCOc1c(CN(C)C(=O)Cn2cccc(OC)c2=O)cccc1OC,+,MTase-Glo ctr=-6.2%
CCOc1ccccc1CNC(=O)c1cc2n(n1)CC(C)(C(=O)NC1CCCC1)N(C)C2=O (stereo unspecified),i,
COC(=O)C1=COC(O[C@@H]2O[C@H](CO[C@@H]3O[C@H](COC(=O)/C=C\c4ccc(O)cc4)[C@@H](O)[C@H](O)[C@H]3O)[C@@H](O)[C@H](O)[C@H]2O)C2C(CO)=CCC12 (stereo partly specified),i,
Cc1cnc(C(=O)NCCc2ccc(S(=O)(=O)NC(=O)NC3CCCCC3)cc2)cn1,i,
COc1ccc(C(=O)NCCn2c(C)cnc2-c2ccccc2)cn1,i,

# Screens: PubChem, National Center for Advancing Translational Sciences (NCATS)
